For eleven compounds, Percent Effect results are on record in ChEMBL document CHEMBL3988442, “University of Dundee, Small-Polar-MMV Screening Library” (2021).

For some of these results: Measured potencies and affinities stand elsewhere.

Set-up in all cases: scale not given: direction of the effect not stated beside the values
Test [1] deals with Protein translocase subunit SecA (Escherichia coli (strain K12)) (UniProt P10408). The test can be described thus: Assay to Identify E. coli SecA ATPase Inhibitors. The conditions noted are these: 30 µM. It is filed as functional.
Test [2] concerns the target T1, Ubiquitin-activating enzyme e1, putative (Leishmania donovani (strain BPK282A1)) (UniProt E9BSI1).
T1 sequence (whole entry): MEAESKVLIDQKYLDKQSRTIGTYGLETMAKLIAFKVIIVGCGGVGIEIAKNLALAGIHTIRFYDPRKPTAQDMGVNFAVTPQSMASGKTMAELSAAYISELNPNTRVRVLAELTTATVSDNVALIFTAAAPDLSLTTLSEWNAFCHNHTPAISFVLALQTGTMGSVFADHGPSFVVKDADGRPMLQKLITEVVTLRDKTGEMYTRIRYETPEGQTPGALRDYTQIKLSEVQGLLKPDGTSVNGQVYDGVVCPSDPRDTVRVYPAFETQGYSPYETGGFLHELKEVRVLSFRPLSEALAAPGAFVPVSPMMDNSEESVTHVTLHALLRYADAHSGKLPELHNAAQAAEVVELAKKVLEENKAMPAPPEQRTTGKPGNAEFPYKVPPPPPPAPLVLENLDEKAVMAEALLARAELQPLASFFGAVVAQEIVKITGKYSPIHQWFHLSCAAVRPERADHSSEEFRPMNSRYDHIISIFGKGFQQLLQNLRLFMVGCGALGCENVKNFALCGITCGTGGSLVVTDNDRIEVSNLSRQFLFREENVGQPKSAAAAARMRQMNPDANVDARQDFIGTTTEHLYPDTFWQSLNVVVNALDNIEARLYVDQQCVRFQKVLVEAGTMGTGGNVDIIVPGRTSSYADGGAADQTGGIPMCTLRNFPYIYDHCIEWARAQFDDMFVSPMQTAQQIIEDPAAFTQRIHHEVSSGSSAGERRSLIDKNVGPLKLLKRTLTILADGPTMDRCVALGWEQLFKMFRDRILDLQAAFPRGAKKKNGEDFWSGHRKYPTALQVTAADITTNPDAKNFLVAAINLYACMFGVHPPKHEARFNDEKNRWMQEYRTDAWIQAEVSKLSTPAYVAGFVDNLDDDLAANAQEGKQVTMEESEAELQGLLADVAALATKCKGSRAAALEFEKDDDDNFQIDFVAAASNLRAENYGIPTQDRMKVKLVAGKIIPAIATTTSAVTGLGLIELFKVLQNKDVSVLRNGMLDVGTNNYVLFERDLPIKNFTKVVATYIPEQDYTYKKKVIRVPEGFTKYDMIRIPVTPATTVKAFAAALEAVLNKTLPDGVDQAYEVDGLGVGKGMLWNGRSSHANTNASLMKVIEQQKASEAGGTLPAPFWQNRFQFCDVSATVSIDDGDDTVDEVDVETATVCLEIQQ
The test can be described thus: Leishmania donovani Ubiquitin Activating Enzyme (LdE1). It is filed as functional. The conditions noted are these: 30 µM.

Test [3] has as its target AMP-activated protein kinase, AMPK (Homo sapiens) (UniProt P54646+O43741+P54619+Q9UGJ0+Q9Y478+Q13131+Q9UGI9). The test can be described thus: AMP-dependent Kinase enzyme assay. An in vitro enzyme assay that detects ADP turnover that is directly proportional to AMPK activity. This uses naive AMPK that is activated during the assay with MK-8722. The format is functional. The conditions noted are these: 30 µM.

Test [4] has as its target Sialic acid-binding Ig-like lectin 9 (Homo sapiens) (UniProt Q9Y336). The test can be described thus: Hs-Siglec9 ALPHAscreen SOP 20170721. The conditions noted are these: 10 µM. Background: In Alpha technology, singlet oxygen from a donor bead excites a nearby acceptor bead.
Another test concerns Trypanosoma cruzi. The test is described as follows: Trypanosoma cruzi phosphomannomutase and mannose-1-phosphate guanylyltransferase assay. The conditions noted are these: 10 µM. The format is functional.
The target of test [5] is T2, Arginase-2, mitochondrial (Homo sapiens) (UniProt P78540).
T2 sequence (whole entry): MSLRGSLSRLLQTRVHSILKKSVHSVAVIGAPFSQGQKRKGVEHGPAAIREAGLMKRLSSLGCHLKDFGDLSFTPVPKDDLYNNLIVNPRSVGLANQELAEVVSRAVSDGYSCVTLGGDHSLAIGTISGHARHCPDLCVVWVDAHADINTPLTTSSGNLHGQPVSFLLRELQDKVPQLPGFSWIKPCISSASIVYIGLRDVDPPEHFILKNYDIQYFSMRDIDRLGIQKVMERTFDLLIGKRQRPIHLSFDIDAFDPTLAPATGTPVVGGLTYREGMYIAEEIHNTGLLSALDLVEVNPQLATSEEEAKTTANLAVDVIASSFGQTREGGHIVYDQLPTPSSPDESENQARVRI
The test is described as follows: in vitro enzyme assay to detect the production of urea directly proportional to the activity of Arginase II. Also: in the data most compounds retested in dose-response had high values. The format is functional. The conditions noted are these: 33.3 µM.

The target of test [6] is T3, Proteasome subunit beta (Trypanosoma cruzi) (UniProt O96673).
T3 sequence (whole entry): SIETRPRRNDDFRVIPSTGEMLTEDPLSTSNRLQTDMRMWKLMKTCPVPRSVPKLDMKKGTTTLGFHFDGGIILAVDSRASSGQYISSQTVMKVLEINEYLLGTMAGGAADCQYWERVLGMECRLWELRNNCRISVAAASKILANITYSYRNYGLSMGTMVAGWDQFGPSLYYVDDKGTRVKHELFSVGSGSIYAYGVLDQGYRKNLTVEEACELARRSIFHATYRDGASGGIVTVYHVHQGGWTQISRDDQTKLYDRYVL
The test can be described thus: Trypanosoma cruzi proteasome chymotrypsin-like activity (TcProtChymo) assay. Also: in the data most compounds retested in dose-response had high values. The format is functional. The conditions noted are these: 9.37 µM.

For another test, the species on record is Homo sapiens. The test is described as follows: To identify inhibition of the IFN signalling (Jak-Stat) pathway via expression of an eGFP reporter gene under the control of an IFN-stimulated response element (ISRE) containing MxA promoter. It is filed as functional. The conditions noted are these: 30 µM. For orientation: Reporter assays use an easily measured gene product as a stand-in for the process of interest.

In test [7] the target is T4, Tyrosyl-tRNA synthetase, putative (Trypanosoma cruzi (strain CL Brener)) (UniProt Q4DSP6).
T4 sequence (whole entry): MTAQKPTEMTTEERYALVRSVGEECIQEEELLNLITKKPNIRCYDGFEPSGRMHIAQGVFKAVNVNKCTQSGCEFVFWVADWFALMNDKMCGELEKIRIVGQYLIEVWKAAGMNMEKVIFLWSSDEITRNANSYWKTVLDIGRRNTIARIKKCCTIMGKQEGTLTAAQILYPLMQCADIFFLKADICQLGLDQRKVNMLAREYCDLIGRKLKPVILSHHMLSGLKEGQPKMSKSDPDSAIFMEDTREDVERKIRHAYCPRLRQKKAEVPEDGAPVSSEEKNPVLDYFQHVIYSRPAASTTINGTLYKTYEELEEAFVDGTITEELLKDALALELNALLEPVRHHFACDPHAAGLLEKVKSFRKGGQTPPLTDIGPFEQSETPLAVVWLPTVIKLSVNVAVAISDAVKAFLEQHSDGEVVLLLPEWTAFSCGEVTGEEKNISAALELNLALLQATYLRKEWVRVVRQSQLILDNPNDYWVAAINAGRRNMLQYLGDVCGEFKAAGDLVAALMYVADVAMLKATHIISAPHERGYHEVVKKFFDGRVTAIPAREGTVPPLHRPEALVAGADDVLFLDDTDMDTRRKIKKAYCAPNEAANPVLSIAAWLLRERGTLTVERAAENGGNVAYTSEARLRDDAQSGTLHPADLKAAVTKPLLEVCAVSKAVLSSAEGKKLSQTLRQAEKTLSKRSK
The test is described as follows: Trypanosoma cruzi tyrosyl tRNA synthetase (TcYRS) _High Tyrosine SOP. Also: in the data most compounds retested in dose-response had high values. The conditions noted are these: 30 µM. The format is functional.

The target in test [8] is T4, Tyrosyl-tRNA synthetase, putative (Trypanosoma cruzi (strain CL Brener)). The test can be described thus: Trypanosoma cruzi tyrosyl tRNA synthetase (TcYRS) SOP. The format is functional. The conditions noted are these: 30 µM.
Test [9] addresses Chromo domain-containing protein 1 (Saccharomyces cerevisiae (strain ATCC 204508 / S288c) (Baker's yeast)) (UniProt P32657). The test can be described thus: ScCHD-1 Enzyme Inhibition Assay. Also: in the data most compounds retested in dose-response had high values. It is filed as functional. The conditions noted are these: 30 µM.

Sequence of Protein translocase subunit SecA (Escherichia coli (strain K12)) (P10408 whole entry): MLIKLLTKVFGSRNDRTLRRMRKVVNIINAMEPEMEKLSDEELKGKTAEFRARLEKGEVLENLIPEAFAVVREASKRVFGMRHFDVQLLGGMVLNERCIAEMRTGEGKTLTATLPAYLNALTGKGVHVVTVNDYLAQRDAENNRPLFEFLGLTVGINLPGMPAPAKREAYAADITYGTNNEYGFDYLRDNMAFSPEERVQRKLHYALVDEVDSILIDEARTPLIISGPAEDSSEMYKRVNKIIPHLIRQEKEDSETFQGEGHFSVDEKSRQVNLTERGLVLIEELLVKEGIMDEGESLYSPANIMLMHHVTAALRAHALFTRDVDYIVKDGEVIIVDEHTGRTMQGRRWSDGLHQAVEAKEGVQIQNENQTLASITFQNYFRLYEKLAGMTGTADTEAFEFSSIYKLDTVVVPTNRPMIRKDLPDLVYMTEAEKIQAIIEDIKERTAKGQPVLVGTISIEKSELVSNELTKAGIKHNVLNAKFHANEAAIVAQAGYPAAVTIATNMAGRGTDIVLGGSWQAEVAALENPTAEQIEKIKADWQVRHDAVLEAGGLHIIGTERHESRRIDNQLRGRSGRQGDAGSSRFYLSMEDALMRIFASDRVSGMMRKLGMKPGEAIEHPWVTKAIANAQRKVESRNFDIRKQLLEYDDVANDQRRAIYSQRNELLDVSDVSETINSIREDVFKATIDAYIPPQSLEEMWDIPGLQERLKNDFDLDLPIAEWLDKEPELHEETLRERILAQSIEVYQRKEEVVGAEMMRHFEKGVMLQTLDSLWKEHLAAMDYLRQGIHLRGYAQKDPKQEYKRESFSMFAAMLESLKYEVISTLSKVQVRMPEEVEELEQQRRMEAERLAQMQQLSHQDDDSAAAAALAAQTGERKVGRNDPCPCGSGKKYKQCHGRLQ
Sequence of Sialic acid-binding Ig-like lectin 9 (Homo sapiens) (Q9Y336 whole entry): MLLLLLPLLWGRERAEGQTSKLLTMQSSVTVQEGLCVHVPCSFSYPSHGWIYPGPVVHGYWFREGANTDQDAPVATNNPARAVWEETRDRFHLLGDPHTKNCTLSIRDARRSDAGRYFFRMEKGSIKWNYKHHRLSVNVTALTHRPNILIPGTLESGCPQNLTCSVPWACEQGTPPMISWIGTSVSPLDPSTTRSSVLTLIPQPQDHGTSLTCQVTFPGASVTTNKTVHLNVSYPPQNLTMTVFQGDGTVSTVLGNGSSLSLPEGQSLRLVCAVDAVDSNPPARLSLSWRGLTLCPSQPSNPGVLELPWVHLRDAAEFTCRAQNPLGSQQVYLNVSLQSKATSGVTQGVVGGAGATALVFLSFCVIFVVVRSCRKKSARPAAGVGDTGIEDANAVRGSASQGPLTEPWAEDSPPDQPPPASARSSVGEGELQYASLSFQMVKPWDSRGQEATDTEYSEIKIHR
Sequence of Chromo domain-containing protein 1 (Saccharomyces cerevisiae (strain ATCC 204508 / S288c) (Baker's yeast)) (P32657 whole entry, the tested form may be a part): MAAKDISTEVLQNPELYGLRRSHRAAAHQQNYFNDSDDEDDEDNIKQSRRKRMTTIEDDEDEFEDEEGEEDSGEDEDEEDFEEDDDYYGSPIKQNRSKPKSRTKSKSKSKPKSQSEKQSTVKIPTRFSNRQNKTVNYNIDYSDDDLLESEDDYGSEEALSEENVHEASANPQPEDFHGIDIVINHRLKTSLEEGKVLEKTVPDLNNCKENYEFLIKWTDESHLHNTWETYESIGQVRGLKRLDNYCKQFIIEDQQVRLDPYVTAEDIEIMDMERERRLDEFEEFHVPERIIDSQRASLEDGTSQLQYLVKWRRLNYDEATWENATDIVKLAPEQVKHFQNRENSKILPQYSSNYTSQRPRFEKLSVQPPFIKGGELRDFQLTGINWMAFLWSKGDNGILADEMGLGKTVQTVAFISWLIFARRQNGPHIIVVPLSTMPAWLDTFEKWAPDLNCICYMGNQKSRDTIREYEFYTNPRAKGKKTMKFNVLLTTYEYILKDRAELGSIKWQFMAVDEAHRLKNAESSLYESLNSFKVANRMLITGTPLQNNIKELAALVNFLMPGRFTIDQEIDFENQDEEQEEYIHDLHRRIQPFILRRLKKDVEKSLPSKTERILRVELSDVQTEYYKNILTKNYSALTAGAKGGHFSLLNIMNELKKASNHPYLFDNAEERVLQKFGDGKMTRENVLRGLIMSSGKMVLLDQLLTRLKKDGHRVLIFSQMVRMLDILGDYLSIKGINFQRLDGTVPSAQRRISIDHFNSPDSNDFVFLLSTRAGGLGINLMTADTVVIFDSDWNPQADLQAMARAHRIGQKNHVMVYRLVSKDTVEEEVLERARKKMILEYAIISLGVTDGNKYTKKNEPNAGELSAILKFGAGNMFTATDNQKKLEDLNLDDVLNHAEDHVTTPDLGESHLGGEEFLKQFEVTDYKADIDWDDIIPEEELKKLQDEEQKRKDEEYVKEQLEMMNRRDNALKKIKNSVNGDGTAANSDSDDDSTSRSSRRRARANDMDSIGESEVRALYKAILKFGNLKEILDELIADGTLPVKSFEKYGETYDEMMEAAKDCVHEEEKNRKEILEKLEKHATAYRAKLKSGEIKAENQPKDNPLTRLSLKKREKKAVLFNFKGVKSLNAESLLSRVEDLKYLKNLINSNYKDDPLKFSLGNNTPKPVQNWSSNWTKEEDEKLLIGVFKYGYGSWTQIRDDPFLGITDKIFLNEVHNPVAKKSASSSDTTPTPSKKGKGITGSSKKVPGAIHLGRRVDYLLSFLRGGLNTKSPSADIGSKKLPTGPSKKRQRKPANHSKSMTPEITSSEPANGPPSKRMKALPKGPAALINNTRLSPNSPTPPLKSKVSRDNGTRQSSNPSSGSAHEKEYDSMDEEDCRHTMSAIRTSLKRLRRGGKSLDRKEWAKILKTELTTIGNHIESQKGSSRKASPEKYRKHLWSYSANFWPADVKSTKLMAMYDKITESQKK

Turning to `Cc1nn(C)c(N(C)C)c1CNCC(O)c1ccccc1` (stereo unspecified), the Percent Effect in [1] is -0.702%; in test [2], 2.74%; in test [3], -3.51%; in test [4], -6.11%; in the test on Trypanosoma cruzi, -4.31%; in [5], 3.64%. For the same compound, the Percent Effect in test [6] is 16.1%; in the test listed under Homo sapiens, -8.18%; in [7], 3.23%; in test [8], 10%; in [9], -3.32%.

As to `COCCCN1CCCN(C(C)C(=O)Nc2cccc(I)c2)CC1` (stereo unspecified), the Percent Effect in [1] is -5.27%; in [2], -5.41%; in test [3] it was 1.61%; in [4], 1.25%; with Trypanosoma cruzi, -7.42%; in test [5], -5%. Besides, the Percent Effect was 15.1% in [6]; -8.39% in the test filed under Homo sapiens; 1.98% in [7]; -3.66% in [8]; -0.402% in test [9].

As for `NC(=O)COc1cccc(C(=O)N2CCCC(n3cccn3)C2)c1` (stereo unspecified), the Percent Effect in [1] was -3.05%; in [2], 13.5%; in test [3] it was -1.18%; in [4] it was 4.63%; with Trypanosoma cruzi, 8.45%; in test [5] it was 1.29%. Also, the Percent Effect in [6] was 16%; in the test listed under Homo sapiens, 4.13%; in [7], 4.95%; in test [8], 28.1%; in test [9], -6.2%.

Regarding `O=C(CCc1cc2n(n1)CCCN(C(=O)c1ccccn1)C2)NC1CC1`, the Percent Effect was -2.88% in test [1]; 4.17% in [2]; -1.28% in [3]; 15.3% in [4]; 4.76% in the test on Trypanosoma cruzi; 21.2% in [5]. Moreover, the Percent Effect was 7.89% in test [6]; -15.2% in the test listed under Homo sapiens; 4.21% in test [7]; 5.13% in [8]; -4.34% in [9].

For the compound `CN(C)[C@@H]1CCN(c2ncccn2)[C@H]1Cc1ccccc1`, the Percent Effect in [1] is -5.52%; in test [2], 5.2%; in [3], 0.378%; in test [4], 3.63%; with Trypanosoma cruzi, 2.06%; in test [5], -1.38%. The Percent Effect in test [6] is 8.65%; in the test listed under Homo sapiens it was -3.26%; in [7], 2.15%; in [8], 6.17%; in test [9], 1.34%.

In the case of `CN(Cc1cn2c(n1)CN(C(=O)CC1CC1)CC2)Cc1ccco1`, the Percent Effect in test [1] is -3.7%; in test [2], 2.67%; in test [3] it was 8.42%; in test [4] it was 1.6%; with Trypanosoma cruzi it was -0.197%; in test [5], 8.16%. For the same compound, the Percent Effect was -3.44% in [6]; 20.3% in the test filed under Homo sapiens; 5.32% in [7]; 14.1% in test [8]; -0.584% in test [9].

For the compound `CC(CN1CCN(C)CC1)NC(=O)c1cc(Cl)c2c(c1)OCO2` (stereo unspecified), the Percent Effect in test [1] is -11.8%; in test [2] it was 1.39%; in test [3], 140%; in test [4], -0.639%; in the test on Trypanosoma cruzi, 0.68%; in test [5], 1.77%. Besides, the Percent Effect in test [6] is 8.42%; in the test filed under Homo sapiens, -2.86%; in test [7] it was 6.32%; in test [8], 10.3%; in test [9], -2.31%.

In the case of `CC(NC(=O)NCCOc1ccc(F)c(F)c1)c1nncn1C` (stereo unspecified), the Percent Effect in test [1] is -3.44%; in test [2], 5.2%; in test [3], 2.42%; in [4], 5.57%; with Trypanosoma cruzi it was 7.15%; in [5], 2.74%. The Percent Effect in [6] is 12.5%; in the test listed under Homo sapiens, 16.9%; in test [7] it was 4.76%; in test [8], 9.41%; in test [9], -12.3%.

In the case of `CC(C)CCOCCNC(=O)Nc1cc(C(F)(F)F)c[nH]c1=O`, the Percent Effect in test [1] is -7.54%; in [2] it was 8.11%; in [3], 3.62%; in [4], 2.66%; in the test with Trypanosoma cruzi, -0.464%; in test [5], -0.924%. Besides, the Percent Effect was found to be 1.62% in test [6]; 6.69% in the test filed under Homo sapiens; 6.93% in test [7]; 13.4% in [8]; 7.34% in [9].

For the compound `NC(=O)CN1CCC(NC(=O)c2ccn(-c3cccc(F)c3)n2)CC1`, the Percent Effect is -1.05% in [1]; 4.17% in test [2]; -2.99% in [3]; -2.99% in [4]; -7.68% in the test with Trypanosoma cruzi; 3.97% in test [5]. Besides, the Percent Effect in test [6] is 11.1%; in the test listed under Homo sapiens, 0.719%; in test [7], 1.05%; in [8], -2.56%; in test [9], -2.21%.

As to `Cc1nc(COCc2cnc3n2CCN(C2CCC2)C3C)cs1` (stereo unspecified), the Percent Effect in test [1] was -2.77%; in [2] it was 5.33%; in [3], -2.96%; in test [4], 12.2%; in the test on Trypanosoma cruzi, 5.21%; in [5], -57.2%. Moreover, the Percent Effect in test [6] is 10.8%; in the test filed under Homo sapiens, -7.58%; in test [7], 3.12%; in [8], 7.5%; in test [9], -6.66%.
